For 43 compounds, outcome and AC50 results are on record in PubChem BioAssay (EPA / NIEHS).

Molecules are shown by their SMILES. “And” between values parts separate entries of the source, which are not always exact repeats. Equal entries are not always repeated. Inconclusive results are not listed. Where a structure was tested more than once in an assay, its records may differ in their call. The source made the active and inactive calls. Rule for the calls, unless noted: active = hit-call score of the fitted dose curve at least 0.9, where 1 is the maximum; inactive = score below 0.9.

Read-out in experiment [1]: Interleukin-8 (IL8), CXCL8 (gene 3576)
In words: BSK_SAg_IL8: BioMAP Diversity Plus: SAg Assay for Interleukin-8 (IL8) Biomarker Activity (AID 2283094). To be noted: primary human HUVEC with PBMC; actives raise or lower the signal. An outline of the steps:
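HUVEC/PBMC co-culture, 24 h post-dose; IL-8 by ELISA. Gain or loss of signal fitted bidirectionally vs DMSO baseline.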

A short description of experiment [2]: BSK_SAg_SRB: Viability Assessment in the BioMAP Diversity Plus: SAg Assay (AID 2283096).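 Note: cells read one day after compound addition; hits may be either gain or loss of signal compared with DMSO.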 The settings on record: primary human HUVEC with PBMC. In a few lines: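 Compounds were added to a human vascular co-culture of umbilical vein endothelium and PBMC. After 24 h, parallel cultures were fixed with 10% TCA, stained with 0.1% sulforhodamine B and read at 560 nm. Gain or loss of signal was fitted relative to DMSO.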

Experiment [3] is described as follows: BSK_SAg_Proliferation: Cell Proliferation Assessment in the BioMAP Diversity Plus: SAg Assay (AID 2283095).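 Note: relative cell number as total protein by SRB absorbance in sub-confluent culture.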 To be noted: primary human HUVEC with PBMC. An outline of the steps: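 HUVEC/PBMC co-culture, 96-well. TCA-fixed (10%), 0.1% SRB stain, A560 at 96 h. Protein content used as viability readout; bidirectional fitting vs DMSO control.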
For experiment [4], the target named is human CYP19A1, CYP19A1 (gene 1588) (UniProt P11511). In words: NVS_ADME_hCYP19A1: NovaScreen (NVS) CYP450-related Enzyme Activity (ADME) Assay for human CYP19A1 (AID 2283098; active = hit-call score of the fitted dose curve at least 0.9, where 1 is the maximum;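 for AC50: potency for inhibitors seen as loss of fluorescent enzyme signal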). An outline of the steps:
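Fluorescence intensity read-out; activity taken as signal loss relative to acetonitrile vehicle. Extracted enzyme, specific substrate, no cells, 0.5 h exposure. Duplicate single-point screen at 10 uM, then concentration–response follow-up for actives.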

In experiment [5] the target is human CYP2A6, CYP2A6 (gene 1548) (UniProt P11509). In words: NVS_ADME_hCYP2A6: NovaScreen (NVS) CYP450-related Enzyme Activity (ADME) Assay for human CYP2A6 (AID 2283099; active = hit-call score of the fitted dose curve at least 0.9, where 1 is the maximum). An outline of the steps:
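Loss of fluorescence signal relative to acetonitrile vehicle reported CYP2A6 inhibition in a cell-free system using insect-cell-derived enzyme. Readings were taken at 0.5 h; top concentration in follow-up dose series was 20 uM.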

The target of experiment [6] is human CYP1A1, CYP1A1 (gene 1543) (UniProt P04798). Description: NVS_ADME_hCYP1A1: NovaScreen (NVS) CYP450-related Enzyme Activity (ADME) Assay for human CYP1A1 (AID 2283100; active = hit-call score of the fitted dose curve at least 0.9, where 1 is the maximum). In a few lines:
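Inhibition of recombinant CYP1A1 turnover was assessed fluorometrically in a biochemical format 1 h after compound exposure. Testing began at 10 uM in duplicate and progressed to concentration series reaching 20 uM, with on-plate positive and negative controls.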

Experiment [7] deals with human CYP2B6, CYP2B6 (gene 1555) (UniProt P20813). Description: NVS_ADME_hCYP2B6: NovaScreen (NVS) CYP450-related Enzyme Activity (ADME) Assay for human CYP2B6 (AID 2283101; active = hit-call score of the fitted dose curve at least 0.9, where 1 is the maximum). An outline of the steps:
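Compounds were first screened in duplicate at 10 uM against recombinant enzyme, with the fluorescent product measured after 1 hour. Active compounds were retested over a concentration series. Loss of fluorescence versus acetonitrile control was scored as reduced enzyme activity.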

Experiment [8] concerns the target human CYP1A2, CYP1A2 (gene 1544) (UniProt P05177). In words: NVS_ADME_hCYP1A2: NovaScreen (NVS) CYP450-related Enzyme Activity (ADME) Assay for human CYP1A2 (AID 2283102; active = hit-call score of the fitted dose curve at least 0.9, where 1 is the maximum;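 for AC50: fluorescence from turnover of a fluorogenic substrate by recombinant insect-cell CYP1A2; potency for inhibition since loss of fluorescence marks reduced CYP1A2 activity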). An outline of the steps:
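Inhibition scored as decrease in fluorescent product versus acetonitrile negative control. Enzyme: insect-cell recombinant human CYP1A2, substrate-specific, cell-free. Reading at 0.5 h; 10 uM duplicate initial screen with positive and negative controls on every plate.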

Experiment [9] addresses Cytochrome P450 2C18 (Homo sapiens) (UniProt P33260). Description: NVS_ADME_hCYP2C18: NovaScreen (NVS) CYP450-related Enzyme Activity (ADME) Assay for human CYP2C18 (AID 2283103). In a few lines:
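Enzyme activity measured by fluorescence 0.5 h after compound addition, using recombinant CYP2C18 and a specific substrate. Actives from duplicate 10 uM screening were retested in concentration series (top 20 uM); acetonitrile served as negative baseline.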

For experiment [10], the target named is human CYP2J2, CYP2J2 (gene 1573) (UniProt P51589). Description: NVS_ADME_hCYP2J2: NovaScreen (NVS) CYP450-related Enzyme Activity (ADME) Assay for human CYP2J2 (AID 2283106; active = hit-call score of the fitted dose curve at least 0.9, where 1 is the maximum). An outline of the steps: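 Chemicals were first tested at 10 uM in duplicate, and hits meeting criteria such as 30% inhibition were run in singleton concentration series with a 20 uM top concentration. Enzyme activity of recombinant CYP2J2 was measured by fluorescence after 1 h, relative to acetonitrile.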
Chain of human CYP2J2, CYP2J2 (gene 1573) (P51589 whole entry, looked up): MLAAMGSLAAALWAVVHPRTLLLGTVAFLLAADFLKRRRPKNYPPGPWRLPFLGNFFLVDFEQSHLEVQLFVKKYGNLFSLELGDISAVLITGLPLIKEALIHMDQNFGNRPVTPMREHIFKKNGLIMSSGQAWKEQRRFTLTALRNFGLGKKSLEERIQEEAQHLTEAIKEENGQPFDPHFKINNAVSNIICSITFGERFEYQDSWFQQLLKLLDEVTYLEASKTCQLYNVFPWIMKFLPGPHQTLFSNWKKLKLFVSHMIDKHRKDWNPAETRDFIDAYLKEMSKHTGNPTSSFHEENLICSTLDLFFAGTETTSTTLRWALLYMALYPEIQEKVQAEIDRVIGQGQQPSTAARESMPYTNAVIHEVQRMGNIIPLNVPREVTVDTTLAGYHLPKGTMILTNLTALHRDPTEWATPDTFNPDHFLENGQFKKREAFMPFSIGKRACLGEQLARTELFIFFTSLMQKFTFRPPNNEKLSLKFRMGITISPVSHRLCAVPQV

Chain of Cytochrome P450 2C18 (Homo sapiens) (P33260 whole entry, looked up): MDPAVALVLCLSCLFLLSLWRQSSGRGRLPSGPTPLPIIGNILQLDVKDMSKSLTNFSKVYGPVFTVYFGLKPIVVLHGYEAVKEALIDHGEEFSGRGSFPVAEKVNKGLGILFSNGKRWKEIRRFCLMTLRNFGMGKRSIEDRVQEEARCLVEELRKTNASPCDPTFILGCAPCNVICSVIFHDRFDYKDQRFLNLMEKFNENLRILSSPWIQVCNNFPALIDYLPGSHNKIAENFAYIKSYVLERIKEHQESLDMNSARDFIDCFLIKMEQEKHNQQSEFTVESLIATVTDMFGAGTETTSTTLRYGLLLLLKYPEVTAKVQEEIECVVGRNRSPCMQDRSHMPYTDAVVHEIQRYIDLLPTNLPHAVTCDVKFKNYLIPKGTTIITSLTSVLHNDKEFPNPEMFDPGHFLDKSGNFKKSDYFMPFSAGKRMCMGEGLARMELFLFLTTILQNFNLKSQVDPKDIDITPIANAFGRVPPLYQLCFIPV
Chain of human CYP2B6, CYP2B6 (gene 1555) (P20813 whole entry, looked up): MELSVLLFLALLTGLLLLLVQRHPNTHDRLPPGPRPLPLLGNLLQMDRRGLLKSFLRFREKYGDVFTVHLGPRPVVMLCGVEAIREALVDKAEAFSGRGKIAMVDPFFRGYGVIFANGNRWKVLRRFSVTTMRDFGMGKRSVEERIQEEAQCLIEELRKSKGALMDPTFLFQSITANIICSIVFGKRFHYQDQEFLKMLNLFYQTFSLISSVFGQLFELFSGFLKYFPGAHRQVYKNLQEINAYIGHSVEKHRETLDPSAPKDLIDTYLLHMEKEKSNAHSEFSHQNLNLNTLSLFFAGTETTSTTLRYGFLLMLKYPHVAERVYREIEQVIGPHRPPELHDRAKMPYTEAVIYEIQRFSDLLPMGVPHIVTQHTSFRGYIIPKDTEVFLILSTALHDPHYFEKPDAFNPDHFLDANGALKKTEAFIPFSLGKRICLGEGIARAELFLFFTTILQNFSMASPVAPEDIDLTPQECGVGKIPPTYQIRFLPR
Chain of human CYP2A6, CYP2A6 (gene 1548) (P11509 whole entry, looked up): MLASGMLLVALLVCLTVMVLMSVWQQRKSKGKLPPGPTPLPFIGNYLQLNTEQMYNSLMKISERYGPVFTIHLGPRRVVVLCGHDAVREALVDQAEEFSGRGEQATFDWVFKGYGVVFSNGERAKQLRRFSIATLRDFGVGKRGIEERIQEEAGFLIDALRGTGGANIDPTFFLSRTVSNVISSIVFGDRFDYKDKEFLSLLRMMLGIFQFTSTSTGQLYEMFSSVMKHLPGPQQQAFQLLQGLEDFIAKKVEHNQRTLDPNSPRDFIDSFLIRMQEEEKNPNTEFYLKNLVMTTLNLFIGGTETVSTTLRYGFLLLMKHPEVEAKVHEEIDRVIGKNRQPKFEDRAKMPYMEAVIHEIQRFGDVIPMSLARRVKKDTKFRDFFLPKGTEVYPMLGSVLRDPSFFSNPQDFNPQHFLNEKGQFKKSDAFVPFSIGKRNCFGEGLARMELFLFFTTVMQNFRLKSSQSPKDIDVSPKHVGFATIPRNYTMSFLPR
Chain of human CYP1A1, CYP1A1 (gene 1543) (P04798 whole entry, looked up): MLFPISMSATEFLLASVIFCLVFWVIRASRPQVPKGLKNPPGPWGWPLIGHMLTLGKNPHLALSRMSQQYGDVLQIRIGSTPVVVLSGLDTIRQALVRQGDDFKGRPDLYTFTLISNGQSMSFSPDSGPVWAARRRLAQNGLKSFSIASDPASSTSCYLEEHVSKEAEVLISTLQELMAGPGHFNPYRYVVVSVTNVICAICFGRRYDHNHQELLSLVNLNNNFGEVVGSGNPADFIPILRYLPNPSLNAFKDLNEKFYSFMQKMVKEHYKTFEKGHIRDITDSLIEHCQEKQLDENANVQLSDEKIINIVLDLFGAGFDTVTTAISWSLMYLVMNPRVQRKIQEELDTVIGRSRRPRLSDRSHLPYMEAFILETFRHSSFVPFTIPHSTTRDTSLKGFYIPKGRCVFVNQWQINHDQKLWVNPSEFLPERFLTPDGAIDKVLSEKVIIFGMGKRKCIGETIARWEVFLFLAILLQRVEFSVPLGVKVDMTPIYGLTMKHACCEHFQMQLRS
Chain of human CYP1A2, CYP1A2 (gene 1544) (P05177 whole entry, looked up): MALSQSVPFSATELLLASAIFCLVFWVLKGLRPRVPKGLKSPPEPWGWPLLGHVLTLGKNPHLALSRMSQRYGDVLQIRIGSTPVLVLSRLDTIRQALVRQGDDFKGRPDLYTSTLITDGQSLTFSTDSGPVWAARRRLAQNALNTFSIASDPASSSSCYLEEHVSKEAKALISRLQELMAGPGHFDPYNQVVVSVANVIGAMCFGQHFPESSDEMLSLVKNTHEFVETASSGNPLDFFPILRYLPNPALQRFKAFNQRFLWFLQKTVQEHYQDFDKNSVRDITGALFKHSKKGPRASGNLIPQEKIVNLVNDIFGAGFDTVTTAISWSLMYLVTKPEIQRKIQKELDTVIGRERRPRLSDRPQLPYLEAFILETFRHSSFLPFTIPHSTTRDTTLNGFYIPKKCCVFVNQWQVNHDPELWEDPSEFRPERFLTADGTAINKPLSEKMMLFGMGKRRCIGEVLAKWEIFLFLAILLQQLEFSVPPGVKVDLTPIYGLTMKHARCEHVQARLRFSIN
Chain of human CYP19A1, CYP19A1 (gene 1588) (P11511 whole entry, looked up): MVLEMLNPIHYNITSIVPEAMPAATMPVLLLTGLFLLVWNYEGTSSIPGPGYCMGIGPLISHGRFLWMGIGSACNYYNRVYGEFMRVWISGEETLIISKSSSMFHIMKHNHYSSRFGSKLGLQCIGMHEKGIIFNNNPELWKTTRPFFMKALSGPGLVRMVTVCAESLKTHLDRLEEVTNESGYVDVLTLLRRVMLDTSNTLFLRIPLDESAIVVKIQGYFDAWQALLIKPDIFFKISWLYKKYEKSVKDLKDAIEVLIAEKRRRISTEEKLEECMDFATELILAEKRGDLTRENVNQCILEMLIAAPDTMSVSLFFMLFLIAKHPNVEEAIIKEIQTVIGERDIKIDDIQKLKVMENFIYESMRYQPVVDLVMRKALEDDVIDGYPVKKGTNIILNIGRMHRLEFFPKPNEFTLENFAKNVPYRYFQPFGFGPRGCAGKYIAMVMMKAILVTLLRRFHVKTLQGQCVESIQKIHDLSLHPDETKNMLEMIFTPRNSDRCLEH

With `O=[N+]([O-])c1ccc2c3c(cccc13)CC2`, the result in [1] and in experiment [2] was inactive.

With `OCc1ccco1`, the outcome in experiment [1], in experiment [2] and in [4] was inactive. In experiment [3], the AC50 was 26.7 µM (active).

Regarding `C[C@@H]1C[C@@H]([C@H](O)CC2CC(=O)NC(=O)C2)C(=O)[C@@H](C)C1`, the AC50 was 1.4 µM (active) in [1], 3.82 µM (active) in [3] and 7.07 µM (active) in [2].

For `O=C(O)C(F)(F)C(F)(F)C(F)(F)C(F)(F)C(F)(F)C(F)(F)C(F)(F)C(F)(F)C(F)(F)C(F)(F)F`, the results for the AC50 in experiment [1] and in [2] were 26.8 µM (active) and 29.4 µM (active), respectively. Also, the outcome in [1] and in experiment [2] was inactive.

As to `Nc1ccc(-c2ccc(N)c(Cl)c2)cc1Cl`, the result in [1] and in experiment [3] was inactive. For the same compound, in [2], the AC50 is 8.93 µM (active).

As to `Oc1cccc2cccnc12`, the result in [1], in [2] and in [4] was inactive.

Consider `CC(=O)C(Cl)C(=O)N(C)C` (stereo not drawn), for which the AC50 in experiment [1] is 14.1 µM (active). The result in [2] was inactive.

As for `CCC[CH2][Sn]([Cl])([Cl])[Cl]`, the compound was classed as inactive in [4].

Take `CCCCCCCCc1ccc(O)cc1`: the half-maximal activity concentration (AC50) in experiment [1] is 32.2 µM (active); in experiment [2], 38.2 µM (active). The result in experiment [5] was inactive.

Take `CC(=O)C=C(C)C`: the call in experiment [4] was inactive.

As to `CC(=O)[O][Hg][c]1ccccc1`, the AC50 is 11.9 µM (active) in [1]; 1.63 µM (active) in [2]; 16 µM (active) in [6]; 6.73 µM (active) in experiment [7]; 3.31 µM (active) in experiment [8].

Take `ClC1=C(Cl)[C@]2(Cl)[C@H]3[C@H]([C@H]4C=C[C@H]3C4)[C@@]1(Cl)C2(Cl)Cl`: the outcome in [1] was inactive. Besides, the half-maximal activity concentration (AC50) in experiment [2] is 5.42 µM (active).

`CC1(C)CCC(Cc2ccc(Cl)cc2)C1(O)Cn1cncn1` (stereo not drawn): the outcome in experiment [6] was inactive.

Take `CC(C)(OO)c1ccccc1`: the result in [1] and in experiment [2] was inactive.

Regarding `NC(=O)O`, the outcome in experiment [1] and in [2] was inactive.

Regarding `COP(=S)(OC)Oc1ccc(S(=O)(=O)N(C)C)cc1`, the result in experiment [1] and in experiment [2] was inactive.

`CC(C)(C)c1cc(O)ccc1O`: the AC50 in experiment [1] is 7.38 µM (active); in experiment [2] it was 15.3 µM (active). Also, the result in experiment [5] was inactive.

Turning to `CCN1CCC2(CC1)COc1cc3c(cc12)N(C(=O)c1ccc(-c2ccc(-c4nnc(C)o4)cc2C)cc1)CC3`, the AC50 in experiment [1] is 12.3 µM (active); in experiment [2], 12.7 µM (active).

As for `Nc1ncc([N+](=O)[O-])s1`, the result in experiment [1] and in experiment [2] was inactive.

As for `Clc1ccc(C2(Cn3cncn3)CC(Br)CO2)c(Cl)c1` (stereo not drawn), the AC50 in experiment [4] is 5.55 µM (active); in [7] it was 1.16 µM (active); in experiment [9], 6.47 µM (active). Further, the compound was classed as inactive in experiment [6].

On to `Fc1ccc(C2(Cn3cncn3)OC2c2ccccc2Cl)cc1` (stereo not drawn), for which the AC50 in experiment [4] was 1.86 µM (active); in experiment [8], 5.36 µM (active).

For `COP(=S)(OC)Oc1ccc(Sc2ccc(OP(=S)(OC)OC)cc2)cc1`, the AC50 in experiment [1] was 9.59 µM (active); in experiment [8], 7.61 µM (active); in [9], 5.83 µM (active); in experiment [10], 3.3 µM (active). Moreover, in [2], the outcome was inactive.

With `Nc1cccc2ccccc12`, the result in experiment [1] and in [2] was inactive.

For the compound `CCSC(C)CC1CC(=O)C(C(CC)=NOC/C=C/Cl)=C(O)C1` (stereo not drawn), the result in experiment [1] and in experiment [2] was inactive.

Take `O=C1C2(Cl)C3(Cl)C4(Cl)C(Cl)(Cl)C5(Cl)C3(Cl)C1(Cl)C5(Cl)C24Cl` (stereo not drawn): the AC50 in experiment [1] is 26.2 µM (active); in experiment [2], 6.17 µM (active); in experiment [7], 2.02 µM (active) and 4.09 µM (active) and 1.02 µM (active); in [9], 0.519 µM (active).

`CN(C)N=O`: the result in [1] and in experiment [2] was inactive.

For the compound `NC(=S)Nc1ccccc1`, the outcome in [1] and in [2] was inactive.

Take `O=C1C(Cl)=C(Cl)C(=O)c2ccccc21`: in experiment [4], the AC50 was 7.68 µM (active).

On to `C(=NC1CCCCC1)=NC1CCCCC1`, for which the AC50 in experiment [1] is 3.97 µM (active); in experiment [2] it was 30 µM (active).

For `O=S(=O)(c1ccc(Cl)cc1)c1ccc(Cl)cc1`, the result in experiment [1] and in [2] was inactive. In [7], the AC50 is 2.89 µM (active).

Regarding `COc1cc(OC)nc(NC(=O)NS(=O)(=O)c2ncccc2C(=O)N(C)C)n1`, the result in [1] and in experiment [2] was inactive.

With `CCOC(=O)Nc1cccc(OC(=O)Nc2ccccc2)c1`, the AC50 in [8] is 11.4 µM (active).

Regarding `ClCC(Cl)CCl`, the result in experiment [1] and in experiment [2] was inactive.

With `O=[N+]([O-])c1ccc(O)c([N+](=O)[O-])c1`, the outcome in experiment [1], in experiment [2] and in [5] was inactive.

Take `O=C(Nc1ccc2[nH]ccc2c1)c1cc2cc(F)ccc2n1Cc1cccc(F)c1`: the AC50 was 6.87 µM (active) in [1] and 14.6 µM (active) in experiment [2]. The result in experiment [8] was inactive.

Turning to `COC(=O)Cc1ccccc1`, the result in experiment [1] and in [2] was inactive.

For the compound `ClC(Cl)=C(Cl)C(Cl)=C(Cl)Cl`, the result in [1] and in experiment [2] was inactive.

As to `Cn1sc(Cl)cc1=O`, the AC50 in experiment [1] was 20 µM (active). Moreover, the outcome in experiment [2] and in experiment [8] was inactive.

For the compound `O=C(O)CCC(F)(C(F)(F)F)C(F)(F)F`, the result in experiment [1] and in experiment [2] was inactive.

As to `CC(C)CCCCCCOC(=O)c1ccccc1C(=O)OCCCCCCC(C)C`, the outcome in experiment [1] was inactive. Also, in experiment [2], the AC50 is 0.206 µM (active).

For the compound `C[C@]12CCC(=O)C[C@@H]1CC[C@@H]1[C@@H]2CC[C@]2(C)[C@@H](O)CC[C@@H]12`, in experiment [1], the result was inactive. For the same compound, the concentration at half-maximal activity (AC50) in experiment [2] was 25.7 µM (active).

As for `CCOC(=O)/C=C(C)/C=C/C[C@@H](C)CCCC(C)C`, the AC50 is 20 µM (active) in [1] and 33.1 µM (active) in [2].

Turning to `[O-][Cl+2]([O-])O`, in [4], the AC50 was 5.58 µM (active).

In general, AC50 refers to the concentration giving half of the maximal activity seen.
